Assay results as given in PubChem BioAssay (NCATS).
Inconclusive results are not listed. A number with no mark means an inactive call. Calls of active or inactive are those of the source. The call rests on the fitted dose curve; in most records, active means well fitted curve in the direction sought with a large enough effect; inconclusive means small, poorly fitted or top-dose-only effect, or another doubt; inactive means no such curve, though single readings can be large; an effect the other way counts as inactive or inconclusive.

Test: qHTS assay to identify small molecule inhibitors of chordoma cells - UCH-1 (AID 1259355); further: on the % scale 0 is the no-effect control and ±100 the full control effect; nearly all actives have a fitted effect of over 55% in size
Settings: UCH-1 chordoma viability, CellTiter-Glo, 48 h, combination; series mostly up to 46.1 µM; activity, negative = inhibition: at the top concentration
Summary of the method: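 A 48hr growth-inhibition format: each drug tested at 15 concentrations together with added auranofin, camptothecin, doxorubicin, rubitecan and topotecan, with cell viability quantified as CellTiter-Glo luminescence.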

Compound | activity, negative = inhibition [%] | outcome
O=C(Nc1ccc(Br)cc1)c1cc(Br)cc(Br)c1O | 1.85 | –
CCOP(=S)(OCC)Oc1ccc2c(C)c(Cl)c(=O)oc2c1 | -13.7 | –
Cc1nnc2n1-c1ccc(Cl)cc1C(c1ccccc1Cl)=NC2 | -18.5 | –
COP(=S)(OC)SCN1C(=O)c2ccccc2C1=O | -1.86 | –
O=C1Nc2ccc(Cl)cc2C(c2ccccc2)=NC1O (stereo not given) | 3.43 | –
CCCC(C)(COC(N)=O)COC(N)=O | -6.08 | –
CN1C(=O)CC(=O)N(c2ccccc2)c2cc(Cl)ccc21 | -7.29 | –
CN1C(=O)C(O)N=C(c2ccccc2)c2cc(Cl)ccc21 (stereo not given) | -2.81 | –
COc1ccc2c(c1)C13CCCC[C@@H]1C(C2)N(C)CC3 (stereo not given in full) | 2.71 | –
CCCCCN(C)CCC(O)(P(=O)(O)O)P(=O)(O)O | -15.2 | –
CN=C1CN(O)C(c2ccccc2)=c2cc(Cl)ccc2=N1 | – | inactive
O=C1Nc2ccc(Cl)cc2C(c2ccccc2Cl)=NC1O (stereo not given) | 12.3 | –
COC(=O)C(c1ccccc1)C1CCCCN1 (stereo not given) | -10.7 | –
Clc1ccc2c(c1)C(c1ccccc1)=NCc1nncn1-2 | -14.7 | –

Test: qHTS assay to identify small molecule inhibitors of chordoma cells - UCH-2 (AID 1259356); further: on the % scale 0 is the no-effect control and ±100 the full control effect
Settings: UCH-2 chordoma viability, CellTiter-Glo ATP luminescence, 48 h; series mostly up to 46.1 µM; activity change, negative = inhibition: at the top concentration

Compound | activity change, negative = inhibition [%] | outcome
O=C(Nc1ccc(Br)cc1)c1cc(Br)cc(Br)c1O | 11.7 | –
CN1C[C@H](C(=O)N[C@]2(C)O[C@@]3(O)[C@@H]4CCCN4C(=O)[C@H](Cc4ccccc4)N3C2=O)C=C2c3cccc4[nH]cc(c34)C[C@H]21 | 0.478 | –
CCOP(=S)(OCC)Oc1ccc2c(C)c(Cl)c(=O)oc2c1 | 2.67 | –
Cc1nnc2n1-c1ccc(Cl)cc1C(c1ccccc1Cl)=NC2 | 3.92 | –
COP(=S)(OC)SCN1C(=O)c2ccccc2C1=O | -18.5 | –
Cc1nnc2n1-c1ccc(Cl)cc1C(c1ccccc1)=NC2 | 0.599 | –
O=C1Nc2ccc(Cl)cc2C(c2ccccc2)=NC1O (stereo not given) | 12.1 | –
CCCC(C)(COC(N)=O)COC(N)=O | 2.43 | –
CN1C(=O)CC(=O)N(c2ccccc2)c2cc(Cl)ccc21 | -11.8 | –
CN1C(=O)C(O)N=C(c2ccccc2)c2cc(Cl)ccc21 (stereo not given) | 7.94 | –
COc1ccc2c(c1)C13CCCC[C@@H]1C(C2)N(C)CC3 (stereo not given in full) | 3.22 | –
CCCCCN(C)CCC(O)(P(=O)(O)O)P(=O)(O)O | 0.558 | –
CN=C1CN(O)C(c2ccccc2)=c2cc(Cl)ccc2=N1 | – | inactive
O=C1Nc2ccc(Cl)cc2C(c2ccccc2Cl)=NC1O (stereo not given) | 3.59 | –
COC(=O)C(c1ccccc1)C1CCCCN1 (stereo not given) | -0.443 | –
Clc1ccc2c(c1)C(c1ccccc1)=NCc1nncn1-2 | 6.31 | –

Test: P-glycoprotein substrates identified in KB-8-5-11 adenocarcinoma cell line, qHTS therapeutic library screen (AID 1346987); further: nearly all actives have a fitted effect of over 65% in size; further: potency means the concentration at half of the fitted maximal effect; on activity change, negative = cytotoxicity: on the % scale 0 is the no-effect control and ±100 the full control effect
Settings: KB-8-5-11 (P-gp overexpressing) viability, CellTiter-Glo, 72 h; series mostly up to 44.5 µM; activity change, negative = cytotoxicity: at the top concentration
Summary of the method: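 Luminescence from CellTiter-Glo, read 5 min after addition, quantified survival of KB-8-5-11 (P-gp-overexpressing) cells exposed to compounds for 72 h. AC50 was derived from concentration-response curves.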

Compound | Potency | activity change, negative = cytotoxicity
O=C(Nc1ccc(Br)cc1)c1cc(Br)cc(Br)c1O | 4.61 µM (active) | –
CC(C)[C@H]1C(=O)N2CCC[C@H]2[C@]2(O)O[C@](NC(=O)[C@@H]3C[C@@H]4c5cccc6[nH]cc(c56)C[C@H]4N(C)C3)(C(C)C)C(=O)N12 | – | -20.9%
O=C(O)/C=C\C(=O)O | – | -26.3%
COP(=S)(OC)SCN1C(=O)c2ccccc2C1=O | – | -6.64%
COc1cccc([C@@]2(O)CCCC[C@@H]2CN(C)C)c1 | – | -1.35%
O=C1Nc2ccc(Cl)cc2C(c2ccccc2)=NC1O (stereo not given) | inactive | –
CCCC(C)(COC(N)=O)COC(N)=O | – | -3.67%
CN1C(=O)CC(=O)N(c2ccccc2)c2cc(Cl)ccc21 | – | 3.85%
COc1ccc2c(c1)C13CCCC[C@@H]1C(C2)N(C)CC3 (stereo not given in full) | – | -25.2%
CCCCCN(C)CCC(O)(P(=O)(O)O)P(=O)(O)O | inactive | –
Nc1ccn(C[C@@H](CO)OCP(=O)(O)O)c(=O)n1 | inactive | –
CN=C1CN(O)C(c2ccccc2)=c2cc(Cl)ccc2=N1 | – | 2.29%
O=C1Nc2ccc(Cl)cc2C(c2ccccc2Cl)=NC1O (stereo not given) | – | -0.159%
CN[C@@H](C)Cc1ccccc1 | – | -8.83% [at 93.4 µM]
COC(=O)C(c1ccccc1)C1CCCCN1 (stereo not given) | – | -3.54%
Clc1ccc2c(c1)C(c1ccccc1)=NCc1nncn1-2 | – | 11.3%

Test: NS1 protein of Zika virus - qHTS assay to identify small molecule inhibitors in human HEK 293 cells (AID 1347053);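 further: plate controls were infected untreated cells for no effect and uninfected cells for full effect; nearly all actives have a fitted effect of over 55% in size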
Settings: HEK293 ZIKV MR766 infection, NS1 TR-FRET, 24 h; series mostly up to 46.1 µM; activity change, negative = inhibition: at the top concentration
Summary of the method: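 Read-out is a two-antibody TR-FRET for ZIKV NS1, normalized between uninfected cells and infected cells. Compound added 1 h before MR766 infection at MOI 0.5; human HEK 293 cells incubated 24 h, 37 C.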

Compound | activity change, negative = inhibition | outcome
O=C(Nc1ccc(Br)cc1)c1cc(Br)cc(Br)c1O | -2.72% | –
Clc1ccccc1N1CCNCC1 | 5.54% | –
CC(Cc1ccccc1)N(C)Cc1ccco1 (stereo not given) | -10.8% | –
CCOP(=S)(OCC)Oc1ccc2c(C)c(Cl)c(=O)oc2c1 | 2.44% | –
COc1cccc2c1C(=O)c1c(O)c3c(c(O)c1C2=O)C[C@@](O)(C(=O)CO)CC3OC1CC(N2CCOC(OC)C2)C(O)C(C)O1 (stereo not given in full) | -56.5% | –
ClCCN1CCCC1 | -15.4% | –
CCN(CCO)CCn1c(Cc2ccccc2)nc2c1c(=O)n(C)c(=O)n2C | 7.83% | –
C[C@]12Cc3cn[nH]c3C[C@@H]1CC[C@@H]1[C@@H]2CC[C@@]2(C)[C@H]1CC[C@]2(C)O | -2.56% | –
COP(=S)(OC)SCN1C(=O)c2ccccc2C1=O | -5.28% | –
C[C@]12CCC(=O)C=C1CC[C@@H]1[C@@H]2CC[C@@]2(C)[C@H]1CC[C@]2(C)O | 0.181% | –
O=c1c(C2CC(c3ccc(-c4ccc(Br)cc4)cc3)Cc3ccccc32)c(O)sc2ccccc12 (stereo not given) | 45.4% | –
CC[N+]1(CC)CCC(OC(=O)C(O)(c2ccccc2)c2ccccc2)C1 (stereo not given) | 6.03% | –
CCCCCN(C)CCC(O)(P(=O)(O)O)P(=O)(O)O | – | inactive
O=C1OC(CCN2CCCCC2)OC1(c1ccccc1)c1ccccc1 (stereo not given) | -2.39% | –
CCc1cc2c(s1)-n1c(C)nnc1CN=C2c1ccccc1Cl | 2.05% | –
O=c1[nH]c2ccccc2n1C1CCNCC1 | -15.3% | –
C[C@@H]1CC2=CC(=O)CC[C@@H]2[C@H]2CC[C@@]3(C)[C@@H](CC[C@]3(C)O)[C@@H]21 | 0.305% | –
c1ccc(N2CCNCC2)cc1 | -4.85% | –
CCN(CC)C(=O)[C@@H]1C=C2c3cccc4[nH]cc(c34)C[C@H]2N(C)C1 | 54.6% [at 178 µM] | –
